Data from PubChem BioAssay AID1159580 (chemical genetic matrix, 2015).
“And” between values parts separate entries of the source, which are not always exact repeats. Equal entries are not always repeated. Screen size: about 5,500 compounds; about 2,000 (36%) were called active. Not shown: some 18% with an inconclusive outcome. No stated cut-off is given here; in the data, active means normalized growth mostly below about 0.91 (no sharp cut-off); inconclusive means no clear call, values can overlap the other calls; inactive means mostly above about 0.92. Some of the results follow.

Assay: chemical genetic growth profiling, strain panel (AID 1159580);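 further: tested at 20 µM; growth read once vehicle control cultures reached saturation at 30 °C; 1 = growth at the plate median or of vehicle wells; lower values mean less growth of the strain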
Conditions: S. cerevisiae deletion strains, growth OD

Measured: normalized growth

NC(=O)c1cnccn1
inactive: locus YAL013W, strain DEP1, hits give low values 1.01 and 1.02 | locus YAL021C, strain ccr4, hits give low values 0.992 | locus YAL026C, strain drs2, hits give low values 1.01 | locus YAL030W, strain snc1, hits give low values 0.996 | locus YAL040C, strain CLN3, hits give low values 1 | locus YBL061C, strain skt5, hits give low values 0.988 | locus YBR009C, strain hhf1, hits give low values 1.01 | locus YBR021W, strain FUR4, hits give low values 1.02 | locus YBR023C, strain chs3, hits give low values 1.01 | locus YBR171W, strain sec66, hits give low values 0.968 | locus YBR229C, strain ROT2, hits give low values 1 | locus YBR231C, strain swc5, hits give low values 0.984 | locus YBR279W, strain paf1, hits give low values 1 | locus YCL011C, strain gbp2, hits give low values 1 | locus YCL016C, strain dcc1, hits give low values 1.01 | locus YCL029C, strain bik1, hits give low values 1 | locus YCL061C, strain MRC1 (second series), hits give low values 1.01 | locus YCL069W, strain vba3, hits give low values 1 | locus YCR088W, strain abp1, hits give low values 0.981 | locus YDL005C, strain med2, hits give low values 0.974 | locus YDL035C, strain GPR1, hits give low values 1.01 | locus YDL040C, strain nat1, hits give low values 0.984 | locus YDL074C, strain BRE1, hits give low values 1 | locus YDL101C, strain DUN1, hits give low values 1.01 | locus YDL134C, strain PPH21, hits give low values 1.01 | locus YDL185W, strain tfp1, hits give low values 1.02 | locus YDL192W, strain arf1, hits give low values 1.01 | locus YDR001C, strain nth1, hits give low values 0.996 | locus YDR069C, strain doa4, hits give low values 0.982 | locus YDR101C, strain arx1, hits give low values 1 | locus YDR137W, strain rgp1, hits give low values 0.98 | locus YDR150W, strain NUM1, hits give low values 0.993 and 1 | locus YDR159W, strain sac3, hits give low values 1 | locus YDR162C, strain NBP2, hits give low values 1.01 | locus YDR195W, strain ref2 0.905 | locus YDR297W, strain sur2, hits give low values 0.994 | locus YDR318W, strain mcm21, hits give low values 1.02 | locus YDR334W, strain swr1, hits give low values 0.98 | locus YDR335W, strain msn5, hits give low values 0.99 | locus YDR363W, strain ESC2, hits give low values 0.964 | locus YDR388W, hits give low values 1.01 | locus YDR392W, strain spt3, hits give low values 1.05 | locus YDR502C, strain sam2, hits give low values 1.01 | locus YEL003W, strain gim4, hits give low values 0.992 | locus YEL037C, strain rad23, hits give low values 0.995 | locus YEL061C, strain CIN8 (second series), hits give low values 0.994 | locus YEL061C, strain CIN8, hits give low values 1 | locus YER002W, strain NOP16, hits give low values 1.01 | locus YER015W, strain faa2, hits give low values 0.995 | locus YER016W, strain bim1, hits give low values 1 | locus YER110C, hits give low values 0.995 | locus YER111C, strain swi4, hits give low values 0.993 | locus YER155C, strain BEM2 (second series), hits give low values 0.955 | locus YER155C, strain BEM2, hits give low values 1.01 | locus YER167W, strain BCK2, hits give low values 1.01 | locus YFR010W, strain ubp6, hits give low values 0.979 | locus YGL078C, strain dbp3, hits give low values 0.993 | locus YGL086W, strain mad1, hits give low values 1.02 | locus YGL167C, strain pmr1, hits give low values 0.987 | locus YGL173C, strain kem1, hits give low values 0.983 | locus YGL227W, strain vid30, hits give low values 0.991 | locus YGL240W, strain doc1, hits give low values 0.959 | locus YGL248W, strain PDE1, hits give low values 1 | locus YGL253W, strain hxk2, hits give low values 1.02 | locus YGR135W, strain pre9, hits give low values 0.996 | locus YGR229C, strain SMI1, hits give low values 1.03 and 1.02 | locus YGR252W, strain gcn5, hits give low values 0.988 | locus YHR013C, strain ard1, hits give low values 0.966 | locus YHR027C, strain rpn1, hits give low values 0.995 | locus YHR030C, strain SLT2, hits give low values 1 and 1.07 | locus YHR079C, strain IRE1 (second series), hits give low values 1.01 | locus YHR079C, strain IRE1, hits give low values 1.03 | locus YHR094C, strain hxt1, hits give low values 0.999 | locus YHR129C, strain ARP1, hits give low values 0.996 | locus YHR142W, strain chs7, hits give low values 0.992 | locus YHR200W, strain rpn10, hits give low values 1 | locus YIL066C, strain RNR3, hits give low values 1.01 | locus YIL073C, strain SPO22, hits give low values 1.06 | locus YIL125W, strain kgd1, hits give low values 0.999 | locus YIR030C, strain dcg1, hits give low values 1 | locus YJL092W, strain hpr5, hits give low values 0.974 | locus YJL095W, strain BCK1 (second series), hits give low values 0.995 | locus YJL095W, strain BCK1, hits give low values 0.997 and 1.06 | locus YJL115W, strain asf1, hits give low values 0.995 | locus YJL129C, strain trk1, hits give low values 0.981 | locus YJL134W, strain LCB3, hits give low values 1.01 | locus YJL154C, strain vps35, hits give low values 0.991 | locus YJL164C, strain tpk1, hits give low values 1.01 | locus YJL166W, strain qcr8, hits give low values 0.969 | locus YJL168C, strain set2, hits give low values 1.01 | locus YJL187C, strain SWE1 (second series), hits give low values 1.01 | locus YJR043C, strain POL32, hits give low values 1 | locus YJR066W, strain TOR1, hits give low values 1
